Measured values reported in PubChem BioAssay AID652071 (NMMLSC, 2013).

Assay: V-ATPase proton transport modulators in yeast, dose response, S. cerevisiae, pHLuorin, powder set 4 (AID 652071)
Settings: S. cerevisiae pHLuorin cytosolic pH fluorescence; series mostly up to 100 µM; response change, sign ambiguous: at the top concentration; call rule not given here

Response change, sign ambiguous, inactive:
CC(=O)N1CCN(c2ccccc2NC(=O)c2cncc(Cl)n2)CC1 -21.5%
N#Cc1cccc(C(=O)Nc2ccccc2N2CCCCC2)c1 -29.4%
CN(C)C(=O)c1cccc(C(=O)Nc2ccccc2N2CCCCC2)c1 -8.64%
CC(=O)N1CCN(c2ccccc2NC(=O)c2cccc(C(F)(F)F)n2)CC1 30.5%
CC(=O)N1CCN(c2ccccc2NC(=O)c2cccc(C(F)(F)F)c2)CC1 4.04%
CN1CCN(c2ccccc2NC(=O)c2cccc(CC#N)c2)CC1 -0.68%
CN(C)Cc1cccc(C(=O)Nc2ccccc2N2CCN(C)CC2)c1 3.21%
CC(=O)N1CCN(c2ccccc2NC(=O)c2cccc(C)n2)CC1 -39.5%
CN1CCN(c2ccccc2NC(=O)c2cccc(C(=O)N(C)C)c2)CC1 5.41%
CN1CCN(c2ccccc2NC(=O)c2cccc(CS(C)(=O)=O)c2)CC1 -10.9%
CN1CCN(c2ccccc2NC(=O)c2cccc(C(F)(F)F)n2)CC1 8.13%
N#CCc1cccc(C(=O)Nc2ccccc2N2CCCCC2)c1 -36.8%
CC(=O)N1CCN(c2ccccc2NC(=O)c2ccc(C(N)=O)o2)CC1 0%
CN1CCN(c2ccccc2NC(=O)c2ccc(Br)o2)CC1 2.63%
Cc1cccc(C(=O)Nc2ccccc2N2CCCCC2)n1 -33.3%
